Reference: PubChem BioAssay AID1347120 (National Center for Advancing Translational Sciences (NCATS), 2019)
Among all 390,000 compounds or so, about 930 (0.24%) were called active. Roughly 5% stayed inconclusive and do not appear here. Only a selection was taken, and actives are over-represented in it overall. A number with no mark means an inactive call. Calls come from the whole dose curve; as a rule, active = well fitted activation curve with a large enough effect; inconclusive = small, poorly fitted or top-dose-only effect; inactive = no such curve, though single readings can be large or run the other way.

Assay: qHTS for Suppressors of FUS Proteinopathy: Primary screen using FUS-linked yeast assay; note: nearly all actives have a fitted effect of over 55% in size;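 for growth rescue (activation): plate controls were DMSO vehicle for no effect and reference control for full effect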
Details: S. cerevisiae FUS-expressing, OD600, 24 h; Potency: growth rescue; series mostly up to 76.6 µM; growth rescue (activation): at the top concentration
Excerpt: Several widespread neurodegenerative diseases, including Alzheimer disease, Huntington disease, Frontotemporal Lobar Degeneration (FTLD) and Amyotrophic Lateral Sclerosis (ALS), share a common pathological feature, namely accumulation of specific protein aggregates in diseased tissue. These diseases which is associated with protein misfolding (proteinopathies) have become increasingly problematic as the population ages and life expectancies are extended. Most proteinopathies are currently incurable, a situation confounded by the fact that the basis of neurodegeneration is generally poorly understood. There exists urgent and significant need to find therapeutics that can inhibit the toxicity associated with protein aggregation. A novel approach to understand the underlying mechanisms of neurodegenerative diseases has recently emerged in which the disease conditions are modeled in the yeast (Saccharomyces cerevisiae), a tractable eukaryotic organism with conserved protein quality control mechanisms. Yeast offers quick and reliable genetic manipulations and can be easily tailored to high-throughput screening (HTS).
For this project, a yeast model of the FUS proteinopathies (a spectrum of neurodegenerative diseases that include ALS and a subtype of FTLD) was generated and employed. The cytoplasmic accumulation of the DNA/RNA-binding protein FUS (also known as TLS) is causative to both familial and sporadic forms of ALS and FTLD. This yeast model recapitulates neuronal pathology by showing severe cytotoxicity associated with cytoplasmic accumulation of FUS aggregates and a specific interaction between FUS and TDP-43, another ALS-associated protein. […] Specifically, the cellular accumulation of misfolded FUS that disrupts RNA homeostasis in both yeast and higher eukaryotes. This model was validated to be suitable for quantitative HTS (qHTS) use for finding genetic or chemical factors that restore growth. […] Identified compounds that inhibits FUS-yeast toxicity is flagged, re-acquired, and validated for further investigation and optimization.
NIH Chemical Genomics Center [NCGC]
NIH Molecular Libraries Probe Production Centers Network [MLPCN]
Assay Submitter (PI): Frank Shewmaker PhD, Uniformed Services University of the Health Sciences
Compound CP55940 was used as the positive control. Column 1 was treated with CP55940 titration from 92uM (final concentration, 1:2 dilution), while Column 2 was treated with top dose 92uM. Columns 3 and 4 were treated with DMSO only as negative control to assess background and noise signal.
Four hundred fifty microliter of cultured yeast (in 20mL rich medium) provided by Dr. Shewmaker lab was incubated at 30C at 99% humidity for 3hr. The culture was then spun down at 4000rpm for 5min and the cell pellet was resuspended in 2mL of Sdmin Media + ALU(330) + 2.5% Raffinose. One hundred microliter of the suspension was added to 900uL of water and OD of the solution was obtained. Twenty mL of responding medium (provided by Shewmaker lab) + 2.5% raffinose was added to ensure cell density of 0.1; the solution was incubated overnight. Working cell solution (FUS-yeast in Sdmi + Sdmi + 1X ALU + 2% galactose media) was prepared (final OD at 0.005) and 3uL was dispensed in a 1536-well Aurora high based clear bottom assay plates. Controls and library compounds (at various final concentrations from 40uM to 0.32uM) were added using a 1536-well pin array using the Kalypsys pin-tool. The plates were then incubated for 24hrs in a cell-culture incubator (30C; 99% humidity). Absorbance at 600nm was then read using the PerkinElmer ViewLux plate reader.
Potency is the fitted concentration of half-maximal effect.

SMILES	growth rescue (activation) [%]	Potency
COC(=O)c1cc2occc2n1Cc1nc(-c2ccc(C)cc2)oc1C	17.4	–
CCCn1c2ccccc2c2cnn(CC(=O)NCC3CCN(Cc4ccc(C)cc4)CC3)c(=O)c21	-0.459	–
Cc1cccc(Cn2c(SCc3ccc(C(=O)N4CCC(C)CC4)cc3)nc3ccncc32)c1	22.7	–
CCN1C(=O)[C@H]2[C@@H](c3ccc(-c4ccc(F)cc4)cc3)N[C@@](Cc3ccccc3)(C(=O)OC)[C@H]2C1=O	–	11.2 µM (active)
CCOC(=O)c1c(NC(=O)c2ccc(S(=O)(=O)N(CC)CC)cc2)sc2c1CCCCC2	-13.5	–
CCc1ccc(S(=O)(=O)c2nnn3c2nc(NCc2ccccc2OC)c2cc(Cl)ccc23)cc1	-7.06	–
Fc1ccc(Nc2nc(SCc3ccccc3Cl)nc3ccccc23)cc1	-4.05	–
Cc1ccc(C)c(N2CCN(CCCNC(=O)Nc3ccc(Cl)cc3)CC2)c1	20.1	–
CC(C)CCn1c(CN(C)Cc2ccccc2)nc2c1c(=O)n(C)c(=O)n2C	-1.47	–
CC(=O)c1sc(N2C(=O)c3oc4ccccc4c(=O)c3C2c2ccc(C)cc2)nc1C (stereo not given)	3.74	–
CCc1ccccc1NC(=O)CSc1nnc(-c2ccccc2)c(-c2ccccc2)n1	31.2	–
COc1ccc(NC(=O)NC(C)c2c(-n3cccc3)sc(C)c2C)cc1OC (stereo not given)	42.7	–
CCO/C=C1\C(=O)N(c2ccc(OCC)cc2)C(=O)c2ccccc21	-7.53	–
CCC(C(=O)Nc1cccc(-c2nc3cccnc3s2)c1C)c1ccccc1 (stereo not given)	-6.93	–
COc1ccc(-c2cn3c(n2)sc2cc(C(=O)Nc4ccc(F)cc4)ccc23)cc1	0.0987	–
COc1ccc(C2=NS(=O)(=O)N(C)C(C(=O)NC(C)c3ccccc3)=C2)cc1 (stereo not given)	–	inactive
COP(=O)(O)CNC(=O)OCc1ccccc1	-20.6	–
NS(=O)(=O)c1ccc(CCNC(=O)CCCCCn2c(=O)[nH]c3ccccc3c2=O)cc1	8.38	–
Cc1c(Cl)cccc1NC(=O)C(=O)NCCc1csc2nc(-c3ccccc3F)nn12	22.4	–
O=C(Nc1nc2c(s1)CCCC2)c1ccccc1F	15.6	–

SMILES	growth rescue (activation) [%]	Potency
COc1ccc(OC)c(-n2nnc(-c3nc(-c4cc(OC)c(OC)c(OC)c4)no3)c2C)c1	18.3	–
CCC(=O)N1CCc2cc(Br)cc(S(=O)(=O)CCC(=O)N3CCN(c4ccc(F)cc4)CC3)c21	1.9	–
CCN(CC(=O)Nc1cccc(S(N)(=O)=O)c1)Cc1nc2ccccc2c(=O)[nH]1	-6.78	–
CCN(CC)C(=O)CSc1nc2ccsc2c(=O)n1Cc1ccccc1Cl	14	–
CCOC(=O)N1CCN(S(=O)(=O)c2cc(Br)cc3c2N(C(=O)C2CC2)CC3)CC1	1.43	–
COC(=O)[C@]12C[C@H](CC(=O)NCc3cccc4ccccc34)C(=O)N(CCc3ccc(OC)c(OC)c3)C1=C[C@H](C1CCCC1)O[C@@H]2C	–	12.6 µM (active)
C#CCOCCOCCOCCNc1nc(N2CCN(C(=O)CCCCCCCCCCNC(=O)[C@H]([C@@H](C)CC)n3cc(CCCCN=C(N)N)nn3)CC2)nc(N2CCN(C(=O)CCCCCCCCCCNC(=O)[C@H](CO)n3cc(CCCSC)nn3)CC2)n1	–	3.16 µM (active)
CCN(Cc1ccccc1)S(=O)(=O)c1ccc2c(c1)CCCN2C(C)=O	17.6	–
Cc1ccc(NC(=O)CSc2nc3c([nH]c4ccccc43)c(=O)n2-c2ccccc2)c(C)c1	13.6	–
CCC1CCCCN1Cc1c(O)ccc2c(=O)c(Oc3ccccc3Cl)c(C(F)(F)F)oc12 (stereo not given)	41.8	–
CCNC(=O)Cn1nc(C)n2c(cc3c(OC)cccc32)c1=O	-9.14	–
CCN(CC)C(=O)CSc1nc2cc3c(cc2c(=O)n1CCCC(=O)NCc1ccc2c(c1)OCO2)OCO3	42.4	–
CCc1ccc(CN(Cc2ccco2)C(=O)COc2ccc(Cl)c(C)c2)cc1	30.5	–
CCOC(=O)C1CCCN(C(=O)c2ccc3c(c2)sc2nc(-c4ccc(CC)cc4)cn23)C1 (stereo not given)	19.2	–
COC(=O)c1ccc(NC(=O)CCc2c(C)nn(-c3ccc(N4CCCC4)nn3)c2C)cc1	14.5	–
Cc1ccc(-c2cn3c(n2)sc2cc(C(=O)NCCCc4ccccc4)ccc23)cc1	-10.9	–
CCN(C(=O)COC(=O)CCOc1cccc(C)c1)c1c(N)n(Cc2ccccc2)c(=O)[nH]c1=O	8.57	–
Cc1ccc(CN2C(=O)SC(Nc3ccccc3)C2=O)cc1 (stereo not given)	-7.07	–
CC(C)(C)OC(=O)C[C@@H]1C/C=C\C[C@@H](CC(=O)N(CCO)Cc2ccccc2)C(=O)N[C@H](Cc2ccccc2)COC1=O	42.3	–
CCN1C(=O)[C@H]2[C@@H](c3ccc(-c4ccc(OC)cc4)cc3)N[C@@](Cc3ccccc3)(C(=O)OC)[C@H]2C1=O	-1.62	–
